From PubChem
Hits are enriched below; roughly 2.5% of the tested compounds scored in any of these assays.
TDP-43 yeast inh – inhibitors of TDP-43 toxicity in yeast; TDP-43 expressing yeast growth rescue, BacTiter-Glo, 24 h; AID 652104; Potency, µM (titrated, usually from 46.1 µM), for the others: at the top dose growth rescue (activation), most hits filed as activators; 1.8% of 410,000 active; further: potency means the concentration at half of the fitted maximal effect; % of control where 0% means no effect; nearly all actives have a fitted effect of over 50% in size
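Yeast cells expressing TDP-43 under galactose induction are exposed to compounds for 24 hr at 30 deg C. BacTiter-Glo luminescence measures growth, so protective compounds score as activators.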
aSyn rescue – rescues yeast growth from alpha-synuclein toxicity. Yeast expressing alpha-synuclein, growth rescue, BacTiter-Glo, 24 h. Potency, µM (doses to about 46.1 µM), inactives show at the highest dose growth rescue (activation), usual class: activators. 0.14% of 370,000 active. AID 652106; further: potency means the concentration at half of the fitted maximal effect; % of control where 0% means no effect; nearly all actives have a fitted effect of over 65% in size
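Screening used galactose-induced yeast with toxic alpha-synuclein levels, exposed to compound for 24 hr at 30 deg C. Cell growth, read with BacTiter-Glo luminescence, gave the measured signal.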
Anesthetic bind – binds horse apoferritin like a general anesthetic | 0.074% of 350,000 active | apoferritin/1-aminoanthracene competitive binding, fluorescence | P02791 | Potency, µM (series often up to 77.5 µM), for inactives: top-dose activity change, negative = displacement, hits mostly inhibitors | AID 485281; further: potency means the concentration at half of the fitted maximal effect; on the % scale 0 is the no-effect control and ±100 the full control effect; nearly all actives have a fitted effect of over 20% in size
Target sequence (P02791 2-175 limits assumed): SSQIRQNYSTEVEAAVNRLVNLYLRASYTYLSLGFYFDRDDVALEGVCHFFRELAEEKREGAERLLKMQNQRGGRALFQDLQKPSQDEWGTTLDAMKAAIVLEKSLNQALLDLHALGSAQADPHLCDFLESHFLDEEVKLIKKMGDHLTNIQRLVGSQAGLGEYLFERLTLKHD
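Probe: 1-aminoanthracene (50% saturated, PBS). Protein: horse-spleen apoferritin, 10 uM. Incubation: 10 min, room temperature. Detection: 380 nm excitation, 535 nm emission. Analysis: normalized response, four-parameter Hill.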
Akt phos inh – Akt phosphorylation inhibition; Neuro2A IGF-stimulated pAkt S473 HTRF, 20 min; hits give low values; activity change, % for hits at 50 µM; 0.32% of 360,000 active; in the data active means activity change below about -80%; inconclusive means mostly about -51% to -80%; further: on the % scale 0 is the no-effect control and ±100 the full control effect
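Neuro2A cells in DMEM with 0.5% FBS, overnight at 37 deg C, given compound at single 50 µM final, then IGF (6 nM final) for 20 min at 37 deg C. Lysed; phospho-Akt Ser473 by HTRF after 24 h, 665/615 ratio.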
CCT chaperon mod – cytosolic chaperonin activity modulation | purified chaperonin ATPase assay, HTRF ADP detection, 30 min | activity change, % (concentration not given with the values), hits read low | 0.3% of 360,000 active; in the data active means activity change below about -30%; further: on the % scale 0 is the no-effect control and ±100 the full control effect
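Enzyme 40 or 20 nM (batch-dependent) in Tris pH 7.4/KCl/MgCl2/DTT; cpd 76 uM single point; ATP 10 uM; 30 min 37 °C; Transcreener ADP HTRF detection, 30 min RT; ratio 665/615.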
Mito fusion act – inhibitors of mitochondrial division or activators of mitochondrial fusion. S. cerevisiae fusion-defective mutant growth rescue, CellTiterGlo 48 h. Potency, µM (top dose mostly 46.1 µM), for the others: top-dose growth rescue (activation), usual class: activators. 0.23% of 320,000 active. AID 485298; further: potency means the concentration at half of the fitted maximal effect; % of control where 0% means no effect; nearly all actives have a fitted effect of over 45% in size
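Growth-rescue viability read-out: after 48 h at the non-permissive 37C in glycerol/ethanol YPEG, yeast mitochondrial fusion mutants are measured by CellTiterGlo luminescence; compounds (23 nl pinned per well) restoring growth score as division inhibitors or fusion activators.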
An asterisk follows results filed as active; i = inactive; ? = inconclusive; / = no result given; [ ] = dose if it differs, or a comment. Unless noted, the call rests on the fitted dose curve; in most records, active means well fitted curve in the direction sought with a large enough effect; inconclusive means small, poorly fitted or top-dose-only effect, or another doubt; inactive means no such curve, though single readings can be large; an effect the other way counts as inactive or inconclusive.

SMILES	TDP-43 yeast inh	aSyn rescue	Anesthetic bind	Akt phos inh	CCT chaperon mod	Mito fusion act
CN(Cc1ccccc1)c1nc2c(S(=O)(=O)c3cccc(Cl)c3)nnn2c2ccsc12	-0.2%	/	-12.2%	/	/	/
Cc1ccc(-c2nc3sccn3c2Nc2ccccc2C)cc1	35.5µM*	/	-13.2%	/	/	/
CC1(C)CC(=O)C2=C(C1)NC(Nc1nc3ccccc3o1)=NC2c1cccc(O)c1 (stereo not drawn)	/	0.6%	/	/	/	/
CCN(CC)S(=O)(=O)c1ccc(C(=O)Nc2nnc(COC)o2)cc1	18.1%	-0.8%	-7.1%	i	-1.5	0.3%
O=S(=O)(/C=C/c1ccccc1)N1CCN(c2ccccc2)CC1	22.2%	-2.1%	-11.3%	i	-3.6	4.0%
O=Cc1c(NCc2ccccc2F)c2ccccc2[nH]c1=O	11.2µM*	0.3%	-13.0%	i	-2.1	4.9%
CCc1nnc(NC(=O)c2ccc(S(=O)(=O)N(CC)Cc3ccccc3)cc2)o1	22.4µM*	12.6µM*	-18.3%	i	-0.3	-1.1%
CSC1=NCCN1C(=O)Cc1ccc(-c2ccccc2)cc1	?	?	-19.1%	i	2.0	-2.7%
C[C@]12CC[C@H](O)CC1=CCC1C2CC[C@@]2(C)C1CCC21OCCO1 (stereo partly drawn)	-9.4%	13.7%	/	i	-1.2	/
CC(=O)c1sc(-c2ccc(Cl)cc2)cc1N	?	-3.4%	-8.9%	i	0.6	-4.3%
O=C(Nc1ccc(Cl)cc1)c1ccc(-n2cccn2)c([N+](=O)[O-])c1	-11.1%	-2.3%	6.3%	i	-0.5	17.0%
Cn1cnc([N+](=O)[O-])c1S(=O)(=O)Oc1ccccc1	12.6µM*	-6.3%	/	i	-1.5	/
COc1cccc(CNC(=O)c2cc3c(=O)n(C)c4ccccc4c3n2C)c1	-6.7%	/	25.9%	/	/	/
CC(=O)c1cccc(NC(=S)NC(=O)c2cncc(Br)c2)c1	-7.5%	-6.2%	-7.6%	i	0.7	-12.8%
COc1ccc(CNC(=O)C2CCCN(S(=O)(=O)N3CC(C)CC(C)C3)C2)c(OC)c1 (stereo not drawn)	2.8%	1.0%	-2.1%	i	-1.4	11.2µM*
CC(C)N(C(=O)c1ccc(C(=O)Nc2ccc([N+](=O)[O-])cc2)cc1)C(C)C	-15.4%[9.22 µM]	-4.0%	-4.7%	i	-31.9*	-7.9%
CC1C(=O)N(Cc2cn(Cc3ccco3)nn2)CCS(=O)(=O)N1Cc1ccc(-c2ccc(Cl)cc2)cc1 (stereo not drawn)	35.5µM*	3.0%	/	i	-0.3	/
O=C(Cc1cccc(C(F)(F)F)c1)OCN1C(=O)c2ccccc2C1=O	35.5µM*	24.3%	?	i	2.0	-0.2%
Cc1ccc(NC(=O)c2c(NC(=O)c3ccccc3Cl)sc3c2CCC3)cc1	4.8%	/	2.7%	/	/	/
Nc1ncnc2c(C3OC(CO)C(O)C3O)c[nH]c12 (stereo not drawn)	3.16µM*	11.2µM*	/	i	-2.2	/
O=C(c1ccco1)N1CCN(c2ccccc2F)CC1	26.2%	0.3%	-6.8%	-117.2%*	-3.2	-1.8%
CCCCN(C)C(=O)c1sc(=O)n(Cc2cc(Cl)ccc2OC)c1C	?	10.3%	/	i	1.1	/
Nc1ccccc1Sc1ccccc1[N+](=O)[O-]	17.8µM*	17.5%	?	i	-1.7	11.7%
Cc1oc2c(c1C(=O)N1CCC(C)CC1)C(=O)c1ccccc1C2=O	12.6µM*	7.8%	-14.8%	i	-0.2	-4.7%
COc1cccc(C(C)(O)c2nc(/C=C/c3ccccc3)cs2)c1 (stereo not drawn)	25.1µM*	?	/	i	-2.2	/
SMILES	TDP-43 yeast inh	aSyn rescue	Anesthetic bind	Akt phos inh	CCT chaperon mod	Mito fusion act
COc1ccccc1Cc1c(-c2ccc(OC)c(OC)c2)nc2c3ccccc3ccn12	11.2µM*	3.6%	/	i	2.4	/
Cc1cc2nc(-c3ccc(OCc4ccc(F)cc4)cc3)cc(C(F)(F)F)n2n1	22.5%	/	-7.8%	/	/	/
O=[N+]([O-])c1ccc(N2CCN(C(=S)NC3CCCCC3)CC2)cc1	12.6µM*	2.6%	-23.5%	-112.4%*	1.2	-4.5%
COC(=O)c1ccc(NC(=O)c2nc(SCc3ccccc3F)ncc2Cl)cc1	/	-1.1%	/	/	/	/
CC1(C)C2CCC1(C)C(OCCNCCOC(=O)Nc1ccccc1)C2 (stereo not drawn)	-5.0%	28.3%	-21.8%	i	-39.7*	25.0%
COc1ccc(-c2cc(C3C4C=CCCC4(C)C(=O)N3Cc3ccccc3)ccc2F)cc1OC (stereo not drawn)	/	/	39.2%	/	/	/
CCOc1cc(/C=N/NC(=O)CN2CCCCC2)ccc1OCc1ccc(Cl)cc1	6.5%	9.0%	-12.2%	i	-1.2	6.0%
CCOC(=O)c1c(S(=O)(=O)NCC(=O)Nc2cccc(SC)c2)c(C)n(C)c1C	3.4%	/	?	/	/	/
CCCc1nc(SCC(=O)c2ccccc2)c2c(=O)n(C)c(=O)n(C)c2n1	14.1µM*	?	3.9%	i	-3.0	26.2%
C[C@H](Cc1ccc(O)c(O)c1)[C@@H](C)Cc1ccc(O)c(O)c1	/	?	/	/	/	13µM*
COc1cc(-c2nnc(SCc3c(F)cccc3Cl)o2)cc(OC)c1OC	?	0.6%	-2.2%	/	2.2	?
O=C(CN1C(=O)COc2ccc(S(=O)(=O)N3CCCCCC3)cc21)Nc1cccc(Cl)c1	?	/	-6.8%	/	/	/
O=C(Oc1ccnc2cc(Cl)ccc12)N1CCCCCC1	24.4%[9.22 µM]	?	?	-95.9%*	1.8	-17.9%
CCc1ccc(NC(=O)Cn2ccn(-c3ccc(C)c(C)c3)c(=O)c2=O)cc1	6.6%	/	?	/	/	/
O=C(CN1C(=O)CC(c2ccccc2)=Nc2ccccc21)Nc1ccc(Br)cc1	-5.2%	/	-2.7%	/	/	/
O=C(NCC1CCCO1)c1ccc(COc2ccccc2Br)cc1 (stereo not drawn)	12.6µM*	-9.3%	?	i	-3.7	-25.5%
O=[N+]([O-])c1nn(-c2ccc3c(c2)OCCO3)n(O)c1=NC1CCCCCC1	15.8µM*	3.3%	-14.9%	i	0.6	?
CCn1c(-c2cccc(Br)c2)n[nH]c1=S	20µM*	-0.1%	2.7%	i	-5.5	0.8%
Cc1nn(C)c2c1c(-c1ccccc1)cc(=O)n2C(C)C(=O)NCCc1ccc(Cl)cc1 (stereo not drawn)	22.4µM*	/	0.0%	/	/	/
COc1cccc(CN(C(=O)c2oc3cc(C)ccc3c2C)C2CCS(=O)(=O)C2)c1 (stereo not drawn)	-7.5%	/	1.9%	/	/	/
COc1ccc(C(=O)/C=C/C(=O)N(CC(=O)NC2CCCCC2)Cc2cccs2)c(O)c1	20µM*	1.6%	-23.3%	i	-1.0	13.5%
N/C(=C\c1ccccc1)c1ccncc1	/	-0.1%	/	/	/	/
Nc1nnc(SCc2ccccc2Cl)s1	24.3%	6.2%	11.2µM*	i	-1.2	-3.7%
